Screens deposited in PubChem BioAssay by University of Kansas High Throughput Screening Laboratory.
This is a sample that favours compounds with a hit; in the whole collection about 3.5% have one here.
mHTT-CaM PPI inh: disrupts binding of mutant huntingtin to calmodulin. AlphaScreen His-mHTT/GST-CaM binding, luminescence. inhibition, % at 15 µM. actives 3.6% (n = 190,000);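 further: 0% = both proteins with DMSO and 100% = one protein alone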
Pf apPOL inh: Pf-apPOL DNA polymerase inhibition; Recombinant Pf-apPOL, molecular beacon fluorescence, 1.5 h; inhibition, % at 10 µM; actives 0.25% (n = 210,000); AID 1794808
* marks the source's active call; other numbers are inactive results; . = no result shown. No stated cut-off is given here; in the data, active means inhibition above about 50%; inactive means the rest.

SMILES | mHTT-CaM PPI inh | Pf apPOL inh
CN1C(=O)S/C(=C/c2ccc(OCc3cccc([N+](=O)[O-])c3)cc2)C1=O | 7 | -3
CC1=NN(C(=O)c2ccc(Cl)cc2)C(O)(c2cccc([N+](=O)[O-])c2)C1 (stereo unspecified) | 40 | -11
COc1cc(C2CC(=O)Oc3c(C(CCN4CCCC(C)C4)c4ccc(N(C)C)cc4)c(OC)cc(OC)c32)cc(OC)c1OC (stereo unspecified) | 86* | -4
COc1cc(-c2nc3ccccn3c2N=Cc2ccccc2)ccc1O | 38 | -6
COc1ccc(-c2ccc(OC)c([C@H]3[C@@H]4C=CCC[C@@]4(C)C(=O)N3Cc3ccccc3)c2)cc1 | 38 | -4
CCCSc1nnc2c(n1)[nH]c1c(C)cccc12 | 9 | -4
COc1cccc(C(=O)N2CCN(c3ccc(-c4ccccn4)nn3)CC2)c1OC | 100* | -4
CCCCCCn1c(SCC(O)CO)nc2c1c(=O)[nH]c(=O)n2C (stereo unspecified) | 5 | 3
CCc1nc(C)c2c(n1)N(CCN1CCOCC1)C(=O)CC2 | 2 | 1
CCOC(=O)N1CCc2nn(CC(=O)Nc3c(C)cccc3Cl)c(=O)cc2C1 | 5 | -2
COC(=O)[C@H](C(C)C)N1Cc2nnn(CC3CCCCC3)c2-c2cc(F)ccc2S1(=O)=O | -1 | -5
Cn1nc(C(=O)NCc2ccc(F)cc2)c2c1CCN(C(=O)C1CCC1)C2 | 28 | -8
Cc1ccc(-c2noc(CS(=O)(=O)c3ccccc3)n2)cc1 | -19 | -3
Cc1ccc(C)c(N2CCN(C(=O)CCC(=O)N3CCCn4nc(C)cc43)CC2)c1 | 46 | 1
COc1cc(/C=C2/SC(=Nc3cc(C)cc(C)c3)NC2=O)cc([N+](=O)[O-])c1O | 54* | -1
O=[N+]([O-])c1cc(Br)c2nsnc2c1N1CCCCCC1 | 51* | .
CCc1nc2c(NC(=O)c3ccc(C(F)(F)F)cc3)cccn2n1 | 54* | 0
CC(Cl)C(=O)Nc1c(-c2ccc(C(F)(F)F)cc2)nc2ccccn12 (stereo unspecified) | 55* | -5
Cc1cccc(-n2ncc3c(NC4CCCCC4)ncnc32)c1 | 11 | -3
CCCN=Cc1c(CCC)[nH]n(-c2nc3ccccc3s2)c1=O | 3 | -7
CN(CC(=O)Nc1cccc([N+](=O)[O-])c1)S(=O)(=O)c1ccc(Cl)cc1 | 7 | -2
CC(C)c1nn(-c2ccc(Cl)c(Cl)c2)c(C(C)C)c1C(=O)N1CCOCC1 | 67* | -2
CCC(=O)Oc1ccc(NC(=O)c2ccc(S(=O)(=O)N3CCCC3)cc2)cc1 | -7 | -2
O=C(C1CCN(c2ccncc2)CC1)N1CCN(c2ccccn2)CC1 | -2 | -1
CCN1CCN(C(=O)c2cnc(-c3ccccc3)nc2N2CCSCC2)CC1 | 27 | -12
SMILES | mHTT-CaM PPI inh | Pf apPOL inh
O=[N+]([O-])c1ccc(CNC2CCCC2)cc1 | -2 | -10
COC(=O)c1ccccc1NC(=O)CCC(=O)O | -7 | 3
Cc1ccc(O)c(N=Cc2cccc([N+](=O)[O-])c2O)c1 | 20 | -1
CCCC1c2ccc(C)n2CCN1C(=O)Nc1ccc(F)c(Cl)c1 (stereo unspecified) | 90* | 2
CN(C)c1ccc(-c2nc3n(n2)C(c2ccccc2)C2=C(CCCC2=O)N3)cc1 (stereo unspecified) | 5 | -6
COc1ccccc1N1CCN(C(=O)CCC(=O)N2CCN(c3ccccc3OC)CC2)CC1 | -2 | 1
COc1ccc(-c2nc3ccc(C)cn3c2NC(C)=O)cc1OC | 8 | 8
COc1ccc(CC(=O)Nc2c3c(nn2-c2cccc(Cl)c2)CS(=O)(=O)C3)cc1OC | 6 | 1
Cn1c(=O)c2ccnn2c2ccc(C(=O)NCc3ccccc3C(F)(F)F)cc21 | -5 | 0
Cc1ccc(CN(Cc2cccnc2)C(=O)Nc2ccc(Cl)c(Cl)c2)cc1 | 81* | -15
CCOC(=O)c1ccc(NC(=O)c2nc(C)n(C3CCN(C(C)=O)CC3)c2C)cc1 | 30 | -5
O=C(Nc1cccnc1)C1C(c2ccccc2)C1(Cl)Cl (stereo unspecified) | -7 | -3
Cc1cccc2oc(-c3cccc(N=Cc4ccc(O)cc4O)c3)nc12 | 36 | -2
Cc1ccc(N=Cc2cc(Br)cc(Cl)c2O)c(N)c1 | 61* | 4
COc1cc(OC)cc(C(=O)Nc2ccccc2NC(C)=O)c1 | 4 | 4
S=c1[nH]nc(C23CC4CC(CC(C4)C2)C3)o1 | 0 | .
COc1cc(C=NNC(=O)c2cc(-c3ccccc3)sc2N)cc(OC)c1OC | . | 4
Cc1cc(C)nc(SCC(=O)c2ccc(C(C)C)cc2)n1 | -14 | -2
Cc1ccsc1/C=C1\SC(c2ccccc2)=NC1=O | 41 | -2
O=C(NCc1ccc2c(c1)OCO2)C1CCN(c2ccc(Br)cc2)C1=O (stereo unspecified) | -3 | -4
COc1ccc(CN2Cc3cc(NC(=O)C4CCCC4)ccc3OC(C)C2=O)cc1 (stereo unspecified) | 4 | -6
CCc1ccc(/C=c2\sc3nc(-c4ccc(OC)cc4)nn3c2=O)cc1 | -2 | 12
O=C(Nc1ccccc1Br)N1CCn2cccc2C1Cc1ccccc1 (stereo unspecified) | 52* | 1
Cc1cccc(-n2c(SCc3ccc(Cl)cc3)nc3[nH]ncc3c2=O)c1 | 79* | -16
COc1ccc(C=C2Oc3c(ccc4c3CN(CCN3CCOCC3)CO4)C2=O)cc1OC | 62* | -30
SMILES | mHTT-CaM PPI inh | Pf apPOL inh
COc1ccc(C2CC(=O)C3=C(C2)Nc2ccccc2NC3c2cccc([N+](=O)[O-])c2)cc1OC (stereo unspecified) | 32 | 14
CCOc1ccc(C2Oc3c(cc(Br)cc3OC)C=C2[N+](=O)[O-])cc1OC (stereo unspecified) | 38 | -9
COCOCCn1cc(CN2CCS(=O)(=O)N(Cc3ccc(-c4cccc(N(C)C)c4)cc3)C(C(C)C)C2=O)nn1 (stereo unspecified) | 57* | -3
CSCCC(=O)Nc1nc2ccccc2s1 | 5 | -2
Cc1ccc(S(=O)(=O)N2CCC(=O)N([C@H](COCc3ccc(C(F)(F)F)cc3)C(C)C)CC2)cc1 | 30 | -3
O=c1[nH]c(/C=C/c2ccc(Br)cc2)nc2ccccc12 | -3 | 1
O=C(O)c1cc(N2C(=O)/C(=C/c3ccc([N+](=O)[O-])cc3)C=C2c2ccccc2)ccc1O | 88* | -4
C=C(C)COc1ccc2c(c1)OC(=Cc1cc(OC)c(OC)c(OC)c1)C2=O | -15 | -4
O=C1ON=C(CSc2ccccc2)C1=Cc1ccccc1 | . | 61*
O=C1OC(c2ccccc2)=C/C1=C1/c2ccccc2-c2ncccc21 | 67* | -1
Oc1ccc(N=Cc2ccc(Br)cc2)cc1 | 64* | -8
CCc1ccccc1NC(=O)C1CC(=O)N(CCc2c[nH]c3ccc(F)cc23)C1 (stereo unspecified) | 6 | -3
O=S(=O)(Oc1cc(Cl)cc(Cl)c1)c1ccc(S(=O)(=O)c2ccc(C(F)(F)F)cn2)s1 | . | -3
O=C(Cc1ccccc1Br)Nc1cc(-c2cccs2)no1 | -11 | 3
N#CC1=C(S)NC(O)(c2ccccc2)C([n+]2cccc3cc(Cl)ccc32)C1c1cccnc1 (stereo unspecified) | 59* | -4
c1ccc2[nH]c(CCn3c4c(c5ccccc53)CCCC4)nc2c1 | 66* | .
COc1ccc(OC(=O)C=Cc2sc3ccccc3c2C)cc1 | . | 0
COc1ccc(Cl)cc1NC(=O)C1CC=CCC1C(=O)O (stereo unspecified) | -2 | 1
COc1nccnc1NC1CCN(C(=O)Cc2ccc(F)cc2)CC1 | 6 | 0
CC1=C(C#N)C(c2cccs2)C(C#N)=C(C)N1 | . | 26
CC1=NN(c2cccc(Cl)c2)C(=O)/C1=C/c1ccc(-c2cc([N+](=O)[O-])ccc2O)o1 | 92* | -3
CCN(Cc1ccccc1)Cc1ccccc1[N+](=O)[O-] | -22 | -8
